Experimental data: PubChem BioAssay AID1159580 (chemical genetic matrix, 2015)
The campaign covered roughly 5,500 compounds. About 2,000 (36%) were called active. Another 18% or so got no clear call; they are omitted. Cut-off read from the data, not from the text of the source: active = normalized growth mostly below about 0.91 (no sharp cut-off); inconclusive = no clear call, values can overlap the other calls; inactive = mostly above about 0.92. The list shows a part of the results.

Assay: chemical genetic growth profiling, strain panel (AID 1159580);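 note: tested at 20 µM; growth read once vehicle control cultures reached saturation at 30 °C; 1 = growth at the plate median or of vehicle wells; lower values mean less growth of the strain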
Settings: growth OD

Measured: normalized growth

COc1cc2cc3c4cc(OC)c(OC)cc4cc[n+]3c(C)c2cc1OC
inactive: S. cerevisiae deletion strains, locus YJR043C, strain POL32, hits give low values 0.98 | S. cerevisiae deletion strains, locus YJR066W, strain TOR1, hits give low values 0.964 | S. cerevisiae deletion strains, locus YKL009W, strain mrt4, hits give low values 0.997 | S. cerevisiae deletion strains, locus YKL068W, hits give low values 1.01 | S. cerevisiae deletion strains, locus YKL085W, strain MDH1 (second series), hits give low values 1.03 | S. cerevisiae deletion strains, locus YKL085W, strain MDH1, hits give low values 1.03 | S. cerevisiae deletion strains, locus YKL160W, strain elf1, hits give low values 0.988 | S. cerevisiae deletion strains, locus YKL190W, strain CNB1, hits give low values 1.01 | S. cerevisiae deletion strains, locus YKR001C, strain vps1, hits give low values 1.05 | S. cerevisiae deletion strains, locus YKR026C, strain gcn3, hits give low values 1.02 | S. cerevisiae deletion strains, locus YKR091W, strain srl3, hits give low values 1 | S. cerevisiae deletion strains, locus YLL001W, strain dnm1, hits give low values 1.01 | S. cerevisiae deletion strains, locus YLL026W, hits give low values 1.02 | S. cerevisiae deletion strains, locus YLL041C, strain sdh2, hits give low values 1.02 | S. cerevisiae deletion strains, locus YLR027C, strain aat2, hits give low values 1.03 | S. cerevisiae deletion strains, locus YLR039C, strain RIC1, hits give low values 1.11 | S. cerevisiae deletion strains, locus YLR058C, strain SHM2, hits give low values 0.998 | S. cerevisiae deletion strains, locus YLR102C, strain apc9, hits give low values 1.01 | S. cerevisiae deletion strains, locus YLR113W, strain HOG1, hits give low values 0.992 | S. cerevisiae deletion strains, locus YLR221C, strain rsa3, hits give low values 1.02 | S. cerevisiae deletion strains, locus YLR258W, strain gsy2, hits give low values 0.982 | S. cerevisiae deletion strains, locus YLR262C, strain YPT6 (second series), hits give low values 1.03 | S. cerevisiae deletion strains, locus YLR262C, strain YPT6, hits give low values 1.14 | S. cerevisiae deletion strains, locus YLR268W, strain sec22, hits give low values 1.02 | S. cerevisiae deletion strains, locus YLR320W, strain mms22, hits give low values 1 | S. cerevisiae deletion strains, locus YLR330W, strain CHS5, hits give low values 1.01 | S. cerevisiae deletion strains, locus YLR342W, strain FKS1 (second series), hits give low values 0.98 | S. cerevisiae deletion strains, locus YLR342W, strain FKS1, hits give low values 1.02 | S. cerevisiae deletion strains, locus YLR357W, strain rsc2, hits give low values 1.01 | S. cerevisiae deletion strains, locus YLR370C, strain arc18, hits give low values 1.02 | S. cerevisiae deletion strains, locus YLR371W, strain rom2, hits give low values 1.02 | S. cerevisiae deletion strains, locus YLR384C, strain iki3, hits give low values 1.01 | S. cerevisiae deletion strains, locus YLR418C, strain cdc73, hits give low values 0.966 | S. cerevisiae deletion strains, locus YML016C, strain PPZ1, hits give low values 1.02 | S. cerevisiae deletion strains, locus YML032C, strain rad52, hits give low values 0.925 | S. cerevisiae deletion strains, locus YML120C, strain ndi1, hits give low values 1 | S. cerevisiae deletion strains, locus YML124C, strain tub3, hits give low values 1.01 | S. cerevisiae deletion strains, locus YMR058W, strain fet3, hits give low values 1.02 | S. cerevisiae deletion strains, locus YMR078C, strain ctf18, hits give low values 1.02 | S. cerevisiae deletion strains, locus YMR125W, strain sto1, hits give low values 0.999 | S. cerevisiae deletion strains, locus YMR129W, hits give low values 1.01 | S. cerevisiae deletion strains, locus YMR205C, strain PFK2, hits give low values 0.979 | S. cerevisiae deletion strains, locus YMR223W, strain ubp8, hits give low values 0.982 | S. cerevisiae deletion strains, locus YMR231W, strain pep5, hits give low values 0.949 | S. cerevisiae deletion strains, locus YMR307W, strain GAS1, hits give low values 1.02 | S. cerevisiae deletion strains, locus YNL067W, strain RPL9B, hits give low values 1.01 | S. cerevisiae deletion strains, locus YNL071W, strain lat1, hits give low values 1 | S. cerevisiae deletion strains, locus YNL183C, strain NPR1, hits give low values 0.938 | S. cerevisiae deletion strains, locus YNL209W, strain ssb2, hits give low values 1 | S. cerevisiae deletion strains, locus YNL233W, strain BNI4, hits give low values 0.995 | S. cerevisiae deletion strains, locus YNL248C, strain rpa49, hits give low values 1.01 | S. cerevisiae deletion strains, locus YNL250W, strain rad50, hits give low values 1 | S. cerevisiae deletion strains, locus YNL271C, strain bni1, hits give low values 1.02 | S. cerevisiae deletion strains, locus YNL298W, strain CLA4, hits give low values 1.01 | S. cerevisiae deletion strains, locus YNL307C, strain MCK1, hits give low values 1.01 | S. cerevisiae deletion strains, locus YNL322C, strain KRE1 (second series), hits give low values 1 | S. cerevisiae deletion strains, locus YNR049C, strain mso1, hits give low values 1.04 | S. cerevisiae deletion strains, locus YNR052C, strain pop2, hits give low values 0.978 | S. cerevisiae deletion strains, locus YOL006C, strain TOP1, hits give low values 1.04 | S. cerevisiae deletion strains, locus YOL012C, strain htz1 1.07 | S. cerevisiae deletion strains, locus YOL147C, strain pex11, hits give low values 1.03 | S. cerevisiae deletion strains, locus YOR001W, strain rrp6, hits give low values 1.03 | S. cerevisiae deletion strains, locus YOR061W, strain CKA2, hits give low values 1.01 | S. cerevisiae deletion strains, locus YOR069W, strain VPS5, hits give low values 1.01 | S. cerevisiae deletion strains, locus YOR070C, strain gyp1, hits give low values 1.02 | S. cerevisiae deletion strains, locus YOR080W, strain dia2, hits give low values 1.01 | S. cerevisiae deletion strains, locus YOR083W, strain WHI5, hits give low values 0.985 | S. cerevisiae deletion strains, locus YOR106W, strain vam3, hits give low values 0.981 | S. cerevisiae deletion strains, locus YOR136W, strain idh2, hits give low values 1.02 | S. cerevisiae deletion strains, locus YOR144C, strain elg1, hits give low values 1.01 | S. cerevisiae deletion strains, locus YOR184W, strain ser1, hits give low values 0.993 | S. cerevisiae deletion strains, locus YOR231W, strain MKK1, hits give low values 0.983 | S. cerevisiae deletion strains, locus YOR265W, strain rbl2, hits give low values 1.01 | S. cerevisiae deletion strains, locus YOR270C, strain vph1, hits give low values 1.08 | S. cerevisiae deletion strains, locus YOR290C, strain snf2, hits give low values 0.982 | S. cerevisiae deletion strains, locus YOR316C, strain cot1, hits give low values 1.02 | S. cerevisiae deletion strains, locus YPL051W, strain arl3, hits give low values 1.02 | S. cerevisiae deletion strains, locus YPL055C, strain LGE1, hits give low values 0.999 | S. cerevisiae deletion strains, locus YPL078C, strain atp4, hits give low values 1 | S. cerevisiae deletion strains, locus YPL106C, strain sse1, hits give low values 0.983 | S. cerevisiae deletion strains, locus YPL240C, strain hsp82, hits give low values 1 | S. cerevisiae deletion strains, locus YPL256C, strain CLN2, hits give low values 0.968 | S. cerevisiae deletion strains, locus YPR119W, strain clb2, hits give low values 1.01 | S. cerevisiae deletion strains, locus YPR141C, strain kar3, hits give low values 1.01 | S. cerevisiae deletion strains, locus YPR163C, strain tif3, hits give low values 1.01 | S. cerevisiae deletion strains, locus YPR167C, strain met16, hits give low values 0.997 | S. cerevisiae deletion strains, strain wtn01, hits give low values 1.02 | S. cerevisiae strains, strain wild type, hits give low values 1
